# D1 PAM = Potentiators of Human D1 Dopamine Receptor: qHTS. AID 504651, 2011. hit rate 0.036% among 360,000. HEK293 TREx D1 cells, calcium flux, dopamine EC20 potentiation. potentiation, % at 10 µM. D(1A) dopamine receptor (Homo sapiens), P21728; in the data active = potentiation above about 30%; also: 0% is about no effect
# TRHR PAM = qHTS for Small Molecule Agonists and Allosteric Enhancers of Human TRH Receptor: Primary Screen for Enhancers; hit rate 0.66% among 360,000; TRHR cells, fluo-8 calcium fluorescence, EC20 TRH enhancement; enhancement, % at 2 µM; Thyrotropin-releasing hormone receptor (Homo sapiens), P34981; in the data active = enhancement above about 30%; also: 0% is about no effect
# Target sequence (P34981 whole entry, looked up): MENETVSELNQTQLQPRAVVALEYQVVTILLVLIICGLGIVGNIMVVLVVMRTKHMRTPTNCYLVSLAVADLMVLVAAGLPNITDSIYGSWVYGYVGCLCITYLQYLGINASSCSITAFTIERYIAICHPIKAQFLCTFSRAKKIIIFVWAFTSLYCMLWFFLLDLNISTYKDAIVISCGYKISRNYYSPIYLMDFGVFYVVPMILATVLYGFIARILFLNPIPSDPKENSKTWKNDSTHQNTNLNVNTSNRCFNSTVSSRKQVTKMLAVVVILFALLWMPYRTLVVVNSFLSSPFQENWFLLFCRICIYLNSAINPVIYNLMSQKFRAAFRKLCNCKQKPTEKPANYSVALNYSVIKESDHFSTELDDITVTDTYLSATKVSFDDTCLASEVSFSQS
#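 Enhancer read-out: after compound pinning and an initial kinetic agonist-mode read, an EC20 of TRH (10 nM final) was injected and fluo-8 calcium signal (Ex 480/Em 530) followed at 1 s/cycle for 100 cycles in TRHR-expressing cells.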
# D1 antag = Antagonist of Human D 1 Dopamine Receptor: qHTS. activity change, negative = inhibition, % at 10 µM. HEK293 TREx D1 cells, calcium flux, dopamine EC80; hits give low values. AID 504652, 2011. D(1A) dopamine receptor (Homo sapiens), P21728. hit rate 3.2% among 360,000; in the data active = activity change below about -30%; also: % is scaled to controls: 0 for no effect and ±100 for the full control effect
#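 Cells carrying a force-coupled, tetracycline-inducible human D1 receptor report calcium flux. Each well gets a 10 s baseline, compound with 180 s monitoring, then an EC80 dopamine stimulus with a second 180 s kinetic read.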
# GRP78 ERSR act = qHTS for Inducers of the Endoplasmic Reticulum Stress Response (ERSR) in Human Glioma: qHTS. U87-MG GRP78 promoter luciferase reporter, 16 h. Potency, µM, for inactives: at the highest dose activation, usual class: activators. hit rate 0.02% among 420,000. AID 602332, 2012; active = well fitted activation curve with a large enough effect; inconclusive = small, poorly fitted or top-dose-only effect; inactive = no such curve, though single readings can be large or run the other way; also: potency is read from the fitted curve at half-maximal effect; series mostly up to about 76 µM; % of control where 0% means no effect; nearly all actives have a fitted effect of over 35% in size
#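 ERSR induction read as luciferase luminescence (Bright-Glo, 10 min at room temperature) in stably transfected human U87-MG glioma cells exposed to compounds for 16 h, using GRP78 as sensor.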
# TRHR agonist = qHTS for Small Molecule Agonists and Allosteric Enhancers of Human TRH Receptor: Primary Screen for Agonists. Thyrotropin-releasing hormone receptor (Homo sapiens), P34981. TRHR cells, calcium flux fluo-8, FDSS agonist mode. activation, % at 2 µM. hit rate 0.18% among 360,000. AID 493084, 2011; also: 0% is about no effect
#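 TRHR-expressing cells loaded with fluo-8 calcium dye; 23 nL library compound pin-transferred, kinetic FDSS fluorescence (Ex 480/Em 530) recorded about 180 s for agonist-induced calcium release, before a 10 nM TRH EC20 addition for potentiator mode.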
# D1 agonist = Allosteric Agonists of the Human D1 Dopamine Receptor: qHTS | hit rate 1% among 360,000 | HEK293 T-REx D1 cells, calcium flux, agonist mode | activation, % at 2 µM; also: 0% is about no effect
#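 Tetracycline-induced HEK293 TREx D1 cells, force-coupled to calcium signalling, were dye-loaded with a no-wash calcium kit. Compound was pin-added after a 10 s baseline. Fluorescence was read kinetically at 1 cycle/s for 180 s, with calcium rises flagged as agonism.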
# The depositor's hits bear a star; ? = inconclusive; · = not tested or not shown. Only some compounds are listed: those with a hit (about 4% of all), similar ones and a draw of the others. Rule as the data show it, unless noted: active = activation above about 30%; inactive = the rest.
SMILES,D1 PAM,TRHR PAM,D1 antag,GRP78 ERSR act,TRHR agonist,D1 agonist
O=C(CSc1nc(N2CCOCC2)nc(N2CCOCC2)n1)Nc1ccc(Cl)cc1Cl,0,1,2,-6%,0,1
CC(C)(C)NC(=O)CN(Cc1cccs1)C(=O)CN1C(=O)C(=O)c2ccccc21,-2,2,4,-3%,2,0
CC(C1SC(=S)NC1=O)C1SC(=S)NC1=O (configuration not stated),·,·,·,-6%,·,·
COc1cccc(OCCCn2cc(/C=C3/C(=N)N4C=C(C)SC4=NC3=O)c3ccccc32)c1,0,3,-11,-4%,8,34*
Cc1ccc(C)c(CN2C(=O)c3ccccc3S(=O)(=O)c3ccc(C(=O)NCCCN4CCCC(C)C4)cc32)c1 (configuration not stated),-3,4,-1,·,1,20
COc1cccc(COC(=O)c2ccc(S(=O)(=O)N3CCC(C)CC3)cc2)c1OC,-2,20,2,-2%,1,10
Cc1ccc(NS(=O)(=O)c2cc(-c3cc(C)no3)ccc2C(C)C)nc1,-2,-3,-2,-9%,0,0
Cc1ccc(CCNC(=O)C2CCCN(C(=O)c3cc4sccc4n3C)C2)cc1 (configuration not stated),-6,-3,2,-2%,0,3
CN(C)/C=C(\C#N)C(=O)c1cccc(Oc2ccc(Br)cc2)c1,-5,-15,-2,2%,0,5
C[C@]12c3[nH]c4ccccc4c3CCN1C(=O)C(CC(=O)NCCc1ccccn1)C[C@@H]2C(=O)N1CCOCC1 (some centres not stated),·,·,·,-2%,·,·
Cc1ccc(F)cc1NC(=O)CCOc1ccccc1,-7,-7,-31*,-2%,-1,6
O=C(Cn1cnc2ccccc21)N/N=C/c1ccc([N+](=O)[O-])cc1,1,2,-4,-1%,0,4
O=c1c(N=Nc2ccccc2)c[nH]n1-c1ccccc1,·,·,·,-2%,·,·
COc1ccc2nc(SCC(=O)NC3CCCCC3C)[nH]c2c1 (configuration not stated),-15,-5,-40*,-4%,0,0
CCc1ccc(C(=O)Nc2cc(C)on2)o1,-8,4,-8,-2%,0,0
COc1cc(C(=O)NNC(=O)C2CC=CCC2C(=O)O)cc(OC)c1OC (configuration not stated),-4,3,-9,-1%,0,3
O=C(O)[C@H]1Cc2ccccc2CN1S(=O)(=O)c1ccc(F)cc1,3,3,-4,-3%,1,0
Cc1ccccc1C(=O)NCc1ccc2c(c1)CCN2C(=O)c1ccccc1,-4,-6,-41*,-2%,0,8
Cc1cccc(/C=N/NC(=O)c2ccc(NC(=O)c3ccc(F)cc3)cc2)n1,-8,-2,-51*,1%,0,-3
COc1ccccc1CN1CCC(CNC(=O)c2cnn(-c3ccc(Cl)cc3)c2C2CCN(C(=O)OC(C)(C)C)CC2)CC1,-6,16,-1,-6%,2,31*
Cc1ccnc(NS(=O)(=O)c2ccc(N3C(=O)Nc4ccccc4N3O)cc2)c1,-5,2,12,-1%,0,3
Cc1cc(Cl)ccc1C(=O)C1CCCN(C(=O)c2cscn2)C1 (configuration not stated),-1,-14,-2,-2%,-1,0
CCOc1ccc(S(=O)(=O)NCCC(=O)NCC(c2cccs2)N(C)C)cc1 (configuration not stated),-5,3,6,-2%,0,0
COc1ccc(-c2cc(-c3cccs3)nc(OC)c2C#N)cc1OC,9,-7,4,-3%,0,7
CCOc1ccc(NC(=O)c2ccc(NC(=O)c3ccc(CN4CCOCC4)cc3)cc2)cc1,-4,0,-34*,-6%,0,3
SMILES,D1 PAM,TRHR PAM,D1 antag,GRP78 ERSR act,TRHR agonist,D1 agonist
CCN(CC)CCCNc1cc(C(F)(F)F)c(C#N)c2nc3ccccc3n12,-2,-22,-1,6%,-1,46*
Cc1nc(C)c(-c2csc(Nc3ccc(O)cc3C)n2)s1,-10,-3,-32*,3%,-1,7
Cc1ccc(C(=O)NNC(=O)c2cccc(C)c2)cc1,5,-12,-2,2%,0,1
Cc1csc2nc(CNS(=O)(=O)c3ccc4c(c3)CCCC4)cn12,-17,7,-60*,1%,-1,10
CSc1ccc(CN(C)C(=O)c2cccc(S(=O)(=O)NCc3ccccc3)c2)cc1,-11,-6,-33*,0%,0,16
CCCOc1ccc(NC(=O)c2c(-c3ccccc3)noc2C)cc1,-1,11,-7,-2%,0,3
O=C(CCCN1CCN(c2ccccn2)CC1)c1ccc(F)cc1,-7,-5,-74*,-3%,-1,-1
CC1(C)CC(=O)C=C(C(=O)N2CCCC(CCC(=O)NCc3ccccc3F)C2)O1 (configuration not stated),-2,-4,-15,4%,-1,0
O=c1cc(-c2ccsc2)oc2ccc(-c3ccc4cc[nH]c4c3)cc12,·,·,·,2%,·,·
COc1ccc(-c2nc(CN(Cc3cnn(C)c3)C(C)C)c(C)o2)c(OC)c1,-2,7,-31*,-4%,0,0
Cc1c(NC(=S)NC(=O)C(C)(C)C)cccc1[N+](=O)[O-],-4,-3,-3,-2%,2,1
COc1cc(/C=C(\C#N)c2nn(CCO)c(N)c2C#N)cc(OC)c1OC,1,33*,-4,1%,0,1
Cc1ccc(C2=NS(=O)(=O)N(C)C(C(=O)NC(C)c3ccccc3)=C2)cc1 (configuration not stated),-6,0,-43*,-4%,0,3
O=C(CCNS(=O)(=O)c1ccc(Br)cc1)NC1CCC(O)CC1 (configuration not stated),-4,4,-31*,-3%,1,2
O=C(Cn1c(=O)c2ccccc2n2nncc12)Nc1cccc(F)c1,-2,3,1,1%,1,3
CCOC(=O)C1CCN(S(=O)(=O)c2ccc(C)c(C)c2)CC1,2,32*,-5,-1%,0,1
CC(C)c1ccc(CNc2c([N+](=O)[O-])c(=O)oc3ccccc23)cc1,-3,-3,-34*,3%,-1,27
CC(C(O)c1ccc(O)cc1)N1CCC(Cc2ccccc2)CC1 (configuration not stated),-3,-5,-50*,-6%,0,7

# Screens: PubChem BioAssay, National Center for Advancing Translational Sciences (NCATS)
